# High-throughput results (PubChem BioAssay)
# This is a sample that favours compounds with a hit; in the whole collection about 10% have one here.
# GLS inhibitor: qHTS for Inhibitors of Glutaminase (GLS). GLS enzymatic activity, qHTS titration. Potency, µM (doses to about 45.5 µM), for the others: at the highest dose activity change, negative = inhibition, actives largely listed as inhibitors. hit rate 0.21% among 410,000; note: % is set by controls: 0 for no effect and ±100 for the full control effect
#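 Two-point fluorescence kinetic (t0, 30 min RT) for hKGA; glutamate detected via glutamate oxidase–HRP–Amplex Red. Substrate: 1 mM L-glutamine solution; buffer 45 mM KH2PO4, pH 8.2.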
# JMJD2A Tudor inh: qHTS Assay for Inhibitors of JMJD2A-Tudor Domain; Lysine-specific demethylase 4A (Homo sapiens), O75164; hit rate 4.4% among 390,000; AID 504339, 2011; Potency, µM (titrated, usually from 114 µM), for the others: at the highest dose activity change, negative = inhibition, usual class: inhibitors; AlphaScreen JMJD2A-Tudor / H3K4me3 peptide binding; note: % is set by controls: 0 for no effect and ±100 for the full control effect; nearly all actives have a fitted effect of over 50% in size
# L3MBTL1 inh: qHTS Assay for the Inhibitors of L3MBTL1 | Lethal(3)malignant brain tumor-like protein 1 (Homo sapiens), Q9Y468 | AlphaScreen L3MBTL1–H3K9me1 peptide binding | Potency, µM (top dose mostly 57.1 µM), inactives show top-dose activity, negative = inhibition, hits mostly inhibitors | hit rate 0.66% among 230,000; note: % is set by controls: 0 for no effect and ±100 for the full control effect; nearly all actives have a fitted effect of over 60% in size
#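 L3MBTL1 50 nM + b-AHA-H3(1-15)K9me1 75 nM, 30 min RT; compound added, 30 min RT; streptavidin donor/Ni-chelate acceptor beads 10 ug/mL each final, 30 min RT dark; AlphaScreen read.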
# HP1b chromo inh: HTS for Inhibitors of HP1-beta Chromodomain Interactions with Methylated Histone Tails. Chromobox protein homolog 1 (Homo sapiens), P83916. AlphaScreen HP1-beta / biotin-H3K9me3 peptide binding. Potency, µM (doses to about 114 µM), inactives show at the highest dose activity change, negative = inhibition, actives largely listed as inhibitors. hit rate 0.56% among 390,000; note: nearly all actives have a fitted effect of over 70% in size
#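 Compound inhibition of the preformed complex between 50 nM HP1-beta and 50 nM biotinylated H3K9me3 peptide was read by AlphaScreen. Buffer was PBS pH 7.4 with 0.01% Tween-20. Incubations ran 30 min at room temperature, with 10 ug/mL donor/acceptor beads.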
# G9a block: qHTS Assay for Inhibitors of Histone Lysine Methyltransferase G9a. G9a H3K9 monomethylation, AlphaScreen, 2 h. Potency, µM (top dose mostly 102 µM), inactives show at the top dose activity, negative = inhibition, actives largely listed as inhibitors. hit rate 8.8% among 350,000. AID 504332, 2011; note: % is set by controls: 0 for no effect and ±100 for the full control effect; nearly all actives have a fitted effect of over 75% in size
#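 Chemiluminescent proximity detection of H3K9 monomethylation, read after 10 min bead incubation in the dark. Reaction: 20 nM G9a, 500 nM biotin-H3K9 peptide, 20 uM SAM cofactor, 2 h, room temperature, following 15 min enzyme-compound preincubation.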
# BAZ2B block: qHTS Assay for Inhibitors of BAZ2B | Bromodomain adjacent to zinc finger domain protein 2B (Homo sapiens), Q9UIF8 | Potency, µM (highest dose often 114 µM), without a hit: at the highest dose activity change, negative = inhibition, usual class: inhibitors | hit rate 4.4% among 360,000 | AlphaScreen BAZ2B-H3K14Ac peptide displacement; note: % is set by controls: 0 for no effect and ±100 for the full control effect; nearly all actives have a fitted effect of over 60% in size
#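 In this displacement format the biotinylated H3(5-23) peptide acetylated at Lys14 serves as ligand at 50 nM, with BAZ2B at 50 nM in PBS pH 7.4 containing 0.01% Tween-20. Donor and acceptor beads are 10 ug/mL final.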
# * marks the source's active call; other numbers are inactive results; ? = inconclusive; / = no result shown; [ ] = remark or other dose. Calls come from the whole dose curve; as a rule, active = well fitted curve in the direction sought with a large enough effect; inconclusive = small, poorly fitted or top-dose-only effect, or another doubt; inactive = no such curve, though single readings can be large; an effect the other way counts as inactive or inconclusive. Potency is the fitted concentration of half-maximal effect.
SMILES,GLS inhibitor,JMJD2A Tudor inh,L3MBTL1 inh,HP1b chromo inh,G9a block,BAZ2B block
CCOC(=O)c1c(NC(=O)Cn2cnc([N+](=O)[O-])n2)sc2c1CCCC2,6.4%,-16.1%,1.6%,-9.8%,44.7µM*,7.6%
C=C1[C@@H]2CC[C@H](C2)C1(C)C,-2.5%,/,/,/,5.2%[12.7 µM],/
CC(=O)Nc1ccc(S(=O)(=O)Nc2ccc(C)c(C)c2)cc1,/,-4.8%,/,/,/,/
CCOc1ccc(NC(=O)CN(C)C(=O)c2cc([N+](=O)[O-])ccc2N2CCCCC2)cc1OCC,3.6%,-33.8%,-11.4%,-23.1%,2.24µM*,-12.1%
CCOc1ccc(C2=C(C(=O)CC)Sc3nncn3N2C(=O)CC)cc1,9.6%,4.2%,/,57.8%,3.1%[59 µM],5.6%
COc1ccc(C2/C=C\CN(Cc3ccc(N(C)C)cc3)CC(=O)N2Cc2ccc(F)cc2)cc1 (configuration not stated),14.5%,25.1µM*,/,?,?,31.6µM*
CCCCN(C(=O)c1cc(=O)[nH]c2ccccc12)c1c(N)n(CCC)c(=O)[nH]c1=O,-3.7%,16.2%,-3.1%,36.0%,-22.1%,-2.2%
Cc1nn2c(=O)cc(COC(=O)c3ccc(NC(=O)CCc4ccccc4)cc3)nc2s1,3.3%,?,/,3.2%,1.6%[59 µM],-6.8%
COc1ccccc1NC(=O)c1ccc2ccccc2c1,/,61.6%,/,/,/,/
CCOc1ccc(NC(=O)Cn2c(CCC(=O)O)ccc2-c2ccc(C)cc2)cc1,16.7%,-18.4%,/,-0.6%,-36.1%[59 µM],-32.1%
CC1CCCN(CCOc2ccc(Br)cc2)C1 (configuration not stated),-20.5%,20µM*,0.8%,-37.2%,10µM*,?
COc1ccc2c(C)c(CC(=O)N3CCN(C(=O)C4COc5ccccc5O4)CC3)c(=O)oc2c1C (configuration not stated),-6.2%,17.8µM*,/,-21.1%,5.4%,-1.5%
CCOc1ccc(C2C(C(=O)c3cccs3)=C(O)C(=O)N2CCN2CCOCC2)cc1 (configuration not stated),2.2%,-2.0%,/,46.2%,50.1µM*,-20.8%
COc1ccccc1NC(=O)CCNS(=O)(=O)c1ccc2[nH]c(=O)oc2c1,7.2%,35.5µM*,/,-3.1%,8.3%,-21.5%
O=C1C=CC(=Nc2ccc3c(c2)C(=O)c2ccccc2-3)O1,-6.9%,-23.4%,/,20.3%[57 µM],/,/
CCc1ccc(CNCc2c(C(=O)O)c(C)n(Cc3c(F)cccc3Cl)c2C)cc1,13.9%,?,/,-2.1%,-28.7%[59 µM],?
CC(=O)c1ccc(NC(=O)c2nn(C)c3c2COc2ccccc2-3)cc1,2.1%,-29.5%,/,2.8%,?,?
O=C1S/C(=C\c2ccc(O)c([N+](=O)[O-])c2)C(=O)N1c1ccccc1Cl,13.4%,50.1µM*,-21.6%,?,/,35.5µM*
Cc1occc1C(=O)N1CCCC(Nc2ccc(F)cc2)C1 (configuration not stated),8.9%,-9.9%,/,17.3%,/,-19.1%
CCOC(=O)C1Cc2cc3c(cc2C1=O)CC(C(=O)OCC)C3=O (configuration not stated),/,/,-1.6%,/,35.5µM*,-26.7%
CCCCC1(Br)C(=O)N(c2ccccc2)N(c2ccccc2)C1=O,43.2%,17.8µM*,-4.0%,?,?,?
N#C/C(=C\c1ccc(-c2ccc(Cl)c(C(=O)O)c2)o1)c1nc2ccccc2[nH]1,?,?,-27.9%,7.2%,-25.2%[59 µM],50.1µM*
Cc1cccc(N(Cc2ccccc2F)S(C)(=O)=O)c1,6.8%,-2.9%,6.4%,28.2%,?,3.0%
